Test results from PubChem BioAssay (EPA / NIEHS).
Records with an inconclusive call do not appear. Activity calls are given as the source filed them. How the source made its calls, unless noted: active means hit-call score of the fitted dose curve at least 0.9, where 1 is the maximum; inactive means score below 0.9.

What was measured:
[1] = target: Paired box protein Pax-6 (Homo sapiens) (UniProt P26367); experiment: ATG_Pax6_CIS: Attagene CIS-FACTORIAL HepG2 Assay for human Paired Box 6 (PAX6) (AID 2282956); conditions: HepG2 CIS-FACTORIAL PAX6 reporter transcription, RNA readout; actives raise or lower the signal
In short: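 Values derive from bidirectional curve fitting of reporter mRNA signal relative to DMSO. HepG2 cells bearing transfected cis-regulated MRTUs were exposed for 24 h; transcripts were read by RT-PCR and capillary electrophoresis.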

[2] = ATG_PXRE_CIS: Attagene CIS-FACTORIAL HepG2 Assay for human Pregnane X Receptor Element (PXRE) (AID 2282957); conditions: HepG2 Attagene CIS-FACTORIAL PXRE reporter, mRNA; actives raise or lower the signal
In short: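 Bidirectional activity, baselined to DMSO, derived from reporter mRNA fluorescence (RT-PCR plus capillary electrophoresis) in HepG2 cells bearing cis-promoter reporter units, 24 h exposure.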

[3] = ATG_PPRE_CIS: Attagene CIS-FACTORIAL HepG2 Assay for human Peroxisome Proliferator-activated Response Element (PPRE) (AID 2282958); conditions: HepG2 PPRE cis-element reporter, Attagene transcription factor profiling; actives raise or lower the signal
In short: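 HepG2 cells are transiently transfected with multiplexed cis-promoter reporter units to report endogenous PPAR activity. After 24 h dosing, reporter mRNA is read by RT-PCR and capillary electrophoresis. Fitting is bidirectional against DMSO.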

[4] = ATG_RORE_CIS: Attagene CIS-FACTORIAL HepG2 Assay for human RAR-related Orphan Receptor Element (RORE) (AID 2282959); conditions: HepG2 Attagene cis-factorial RORE reporter, mRNA; actives raise or lower the signal
In short: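 HepG2 cells carrying transiently transfected cis-regulated reporter units; RORE-driven reporter mRNA quantified 24 h post-dosing by RT-PCR, 6-FAM primer extension, HpaI digestion and capillary electrophoresis. Bidirectional fit versus DMSO.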

[5] = ATG_Sox_CIS: Attagene CIS-FACTORIAL HepG2 Assay for human SRY-box transcription factor (SOX) (AID 2282960); conditions: HepG2 Attagene cis-factorial SOX reporter, mRNA; actives raise or lower the signal
In short: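 HepG2 cells transiently transfected with multiple cis-regulated reporter units, then dosed for 24 h. Reporter mRNA quantified by RT-PCR, fluorescent labelling, HpaI digestion and capillary electrophoresis; bidirectional fit versus DMSO.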

[6] = target: Transcription factor Sp1 (Homo sapiens) (UniProt P08047); experiment: ATG_Sp1_CIS: Attagene CIS-FACTORIAL HepG2 Assay for human Specificity Protein 1 (Sp1) (AID 2282961); conditions: HepG2 Sp1 cis-reporter transcription, actives raise or lower the signal
In short: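 HepG2 cells transiently transfected with multiplexed cis-regulated reporter constructs, chemical exposure 24 h. Reporter mRNA quantified by RT-PCR with capillary electrophoresis; bidirectional fit relative to DMSO.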

[7] = ATG_SREBP_CIS: Attagene CIS-FACTORIAL HepG2 Assay for human Sterol Regulatory Element Binding (SREBP) (AID 2282962); conditions: HepG2 Attagene cis-factorial SREBP reporter, mRNA; actives raise or lower the signal
In short: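 Values derive from bidirectional curve fitting with DMSO as baseline. The underlying measurement is reporter mRNA from cis-element-regulated units in transiently transfected HepG2, quantified by RT-PCR and capillary electrophoresis after 24 h exposure.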

[8] = target: Signal transducer and activator of transcription 3 (Homo sapiens) (UniProt P40763); experiment: ATG_STAT3_CIS: Attagene CIS-FACTORIAL HepG2 Assay for human Signal Transducer and Activator of Transcription 3 (STAT3) (AID 2282963); conditions: HepG2, Attagene cis-factorial STAT3 reporter transcription; actives raise or lower the signal
In short: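 Cis-factorial format: endogenous transcription factors in HepG2 drive transfected reporter units. After 24 h treatment, reporter RNA was reverse-transcribed, amplified, FAM-labelled and HpaI-digested before CE analysis; activity scored in both directions against DMSO.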

[9] = ATG_TA_CIS: Attagene CIS-FACTORIAL HepG2 Assay for human TA Basal Promoter (AID 2282964); conditions: HepG2 Attagene CIS-factorial TA basal promoter reporter; actives raise or lower the signal
In short: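 Fluorescence from labelled RT-PCR reporter fragments, separated by capillary electrophoresis, gives the signal. Cells: HepG2 transiently carrying multiple reporter units, 24 h chemical dosing. Gain or loss relative to DMSO.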

[10] = target: X-box-binding protein 1 (Homo sapiens) (UniProt P17861); experiment: ATG_Xbp1_CIS: Attagene CIS-FACTORIAL HepG2 Assay for human X-box Binding Protein 1 (XBP1) (AID 2282972); conditions: HepG2 XBP1 cis-element reporter, Attagene multiplex; actives raise or lower the signal
In short: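 Human hepatoma HepG2, cis-element reporter system, 24 h treatment; mRNA quantified by RT-PCR/CE fluorescence; fit relative to DMSO.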

[11] = ATG_M_19_TRANS: Attagene TRANS-FACTORIAL HepG2 Assay for M19 Transcription Factor (Internal Marker) (AID 2282974; active means hit-call score of the fitted dose curve at least 0.9, where 1 is the maximum); conditions: HepG2 Attagene TRANS-FACTORIAL M19 internal marker reporter
In short: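 HepG2 transiently transfected with GAL4-UAS multiplex reporter constructs, exposed 24 h; reporter RNA quantified by RT-PCR, 6-FAM labeling, HpaI digestion and capillary electrophoresis; internal background marker fitted upward versus DMSO.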

[12] = ATG_TGFb_CIS: Attagene CIS-FACTORIAL HepG2 Assay for human Transforming Growth Factor (TGF) (AID 2282967); conditions: HepG2 Attagene CIS TGFb reporter, mRNA transcription; actives raise or lower the signal
In short: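 Bidirectional fitting relative to DMSO gave the endpoint. Underlying data: reporter mRNA from HepG2 cells carrying transiently transfected cis-regulated reporter constructs, harvested 24 h after dosing and analyzed by RT-PCR and capillary electrophoresis.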

[13] = ATG_VDRE_CIS: Attagene CIS-FACTORIAL HepG2 Assay for human Vitamin D Receptor Element (VDRE) (AID 2282968); conditions: HepG2 VDRE cis-reporter transcription, actives raise or lower the signal
In short: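 Measures endogenous factor activity through cis-element-driven reporter transcripts in transiently transfected HepG2. Cells are treated 24 h; reporter mRNA is quantified by RT-PCR and capillary electrophoresis; fitting is bidirectional.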

[14] = ATG_GAL4_TRANS: Attagene TRANS-FACTORIAL HepG2 Assay for GAL4 (Internal Marker) (AID 2282976; active means hit-call score of the fitted dose curve at least 0.9, where 1 is the maximum); conditions: HepG2 Attagene TRANS GAL4 internal marker reporter
In short: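 Liver HepG2 line bearing multiplexed GAL4-UAS reporter constructs; 24 h chemical treatment. Transcripts were quantified as fluorescent fragments on capillary electrophoresis after RT-PCR and HpaI cut, with activity fitted upward from DMSO.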

[15] = ATG_TCF_b_cat_CIS: Attagene CIS-FACTORIAL HepG2 Assay for human T-Cell-Factor with beta-catenin (TCF/b-cat) (AID 2282965); conditions: HepG2 TCF/beta-catenin cis-reporter transcription, actives raise or lower the signal
In short: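 Endogenous transcription factor activity is captured through cis-promoter reporter constructs transiently introduced into human HepG2 liver cells. Induced reporter mRNA is measured after 24 h and fitted bidirectionally relative to DMSO.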

[16] = ATG_TAL_CIS: Attagene CIS-FACTORIAL HepG2 Assay for human TAL Basal Promoter (AID 2282966); conditions: HepG2 Attagene cis-factorial TAL promoter reporter; actives raise or lower the signal;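 further: background control endpoint measuring basal TAL promoter reporter mRNA not a specific factor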
In short: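 Human hepatoma HepG2 cells, transfected with promoter-regulated reporter units, were treated 24 h. Reporter transcript levels, measured through RT-PCR and capillary electrophoresis, were fitted for gain or loss relative to DMSO.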

[17] = target: Nuclear receptor subfamily 1 group I member 3 (Homo sapiens) (UniProt Q14994); experiment: ATG_CAR_TRANS: Attagene TRANS-FACTORIAL HepG2 Assay for human Constitutive Androstane Receptor (CAR) (AID 2282969; active means hit-call score of the fitted dose curve at least 0.9, where 1 is the maximum;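 further: activators raise reporter mRNA above DMSO so AC50 marks induction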); conditions: HepG2 Attagene TRANS-FACTORIAL CAR reporter
In short: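 Signal is reporter mRNA induction relative to DMSO, measured 24 h after dosing by RT-PCR with fluorescent primer extension and capillary electrophoresis. Human HepG2 liver cells carried transiently transfected chimeric NR-Gal4/GAL4-UAS reporter constructs.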

[18] = target: Steroid hormone receptor ERR1 (Homo sapiens) (UniProt P11474); experiment: ATG_ERRa_TRANS: Attagene TRANS-FACTORIAL HepG2 Assay for human Estrogen-Related Receptor alpha (ERRa) (AID 2282971; active means hit-call score of the fitted dose curve at least 0.9, where 1 is the maximum); conditions: HepG2 Attagene TRANS reporter, ERRa transactivation
In short: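 Signal gain relative to DMSO for an ERRa-Gal4 chimeric receptor, read as reporter mRNA by RT-PCR/capillary electrophoresis. Human HepG2 liver cells, transient multiplex reporter transfection, 24 h chemical exposure.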

[19] = target: Estrogen-related receptor gamma (Homo sapiens) (UniProt P62508); experiment: ATG_ERRg_TRANS: Attagene TRANS-FACTORIAL HepG2 Assay for human Estrogen-Related Receptor gamma (ERRg) (AID 2282977; active means hit-call score of the fitted dose curve at least 0.9, where 1 is the maximum;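 further: hits increase reporter signal over DMSO so potencies reflect activators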); conditions: HepG2 Attagene TRANS reporter, ERRg transactivation
In short: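 Exogenous NR-Gal4 chimera activity was assessed in HepG2 cells bearing transfected GAL4-UAS reporters. After 24 h dosing, total RNA underwent RT-PCR, fluorescent primer extension and HpaI digestion before capillary electrophoresis, with gain of signal scored against DMSO.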

Measured: AC50

Chain of Transcription factor Sp1 (Homo sapiens) (P08047 whole entry, looked up): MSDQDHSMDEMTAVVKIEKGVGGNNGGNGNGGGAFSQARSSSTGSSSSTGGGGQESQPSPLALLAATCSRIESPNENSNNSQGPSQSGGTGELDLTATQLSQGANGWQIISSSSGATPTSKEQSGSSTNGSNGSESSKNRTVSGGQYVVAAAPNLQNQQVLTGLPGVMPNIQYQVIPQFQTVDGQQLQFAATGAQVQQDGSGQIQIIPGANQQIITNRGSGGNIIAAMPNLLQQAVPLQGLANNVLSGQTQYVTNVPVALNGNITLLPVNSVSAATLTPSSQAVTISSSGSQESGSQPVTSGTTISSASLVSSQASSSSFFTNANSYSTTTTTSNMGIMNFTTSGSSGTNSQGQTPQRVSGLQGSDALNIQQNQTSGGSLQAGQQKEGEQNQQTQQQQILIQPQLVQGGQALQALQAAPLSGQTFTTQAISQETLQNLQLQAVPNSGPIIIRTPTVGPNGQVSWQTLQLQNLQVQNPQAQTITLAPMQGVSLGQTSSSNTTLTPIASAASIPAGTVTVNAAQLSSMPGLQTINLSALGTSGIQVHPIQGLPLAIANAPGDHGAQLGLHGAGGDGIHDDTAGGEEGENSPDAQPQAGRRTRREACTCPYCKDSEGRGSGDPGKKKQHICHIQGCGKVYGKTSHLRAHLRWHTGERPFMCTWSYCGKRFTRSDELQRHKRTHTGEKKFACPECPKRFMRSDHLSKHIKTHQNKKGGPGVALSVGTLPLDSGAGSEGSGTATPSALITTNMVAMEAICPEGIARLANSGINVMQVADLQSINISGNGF
Chain of Steroid hormone receptor ERR1 (Homo sapiens) (P11474 whole entry, looked up, the tested form may be a part): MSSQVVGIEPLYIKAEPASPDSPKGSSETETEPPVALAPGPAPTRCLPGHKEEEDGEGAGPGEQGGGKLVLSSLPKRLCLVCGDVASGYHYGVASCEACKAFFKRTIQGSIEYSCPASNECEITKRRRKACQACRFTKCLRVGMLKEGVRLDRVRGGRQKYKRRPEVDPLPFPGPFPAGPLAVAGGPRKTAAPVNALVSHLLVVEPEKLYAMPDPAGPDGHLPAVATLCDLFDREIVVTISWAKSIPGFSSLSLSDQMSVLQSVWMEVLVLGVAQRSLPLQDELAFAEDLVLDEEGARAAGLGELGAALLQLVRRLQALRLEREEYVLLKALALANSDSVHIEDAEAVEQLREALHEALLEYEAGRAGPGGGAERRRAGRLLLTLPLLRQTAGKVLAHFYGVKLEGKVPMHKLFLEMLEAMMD
Chain of X-box-binding protein 1 (Homo sapiens) (P17861 whole entry, looked up): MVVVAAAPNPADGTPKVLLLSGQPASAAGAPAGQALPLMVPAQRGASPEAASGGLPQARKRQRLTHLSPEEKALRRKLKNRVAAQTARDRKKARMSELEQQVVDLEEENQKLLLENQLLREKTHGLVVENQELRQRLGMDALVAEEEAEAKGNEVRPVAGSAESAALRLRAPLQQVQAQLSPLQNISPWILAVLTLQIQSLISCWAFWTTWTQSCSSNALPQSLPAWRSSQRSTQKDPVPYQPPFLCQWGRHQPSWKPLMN
Chain of Nuclear receptor subfamily 1 group I member 3 (Homo sapiens) (Q14994 whole entry, looked up, the tested form may be a part): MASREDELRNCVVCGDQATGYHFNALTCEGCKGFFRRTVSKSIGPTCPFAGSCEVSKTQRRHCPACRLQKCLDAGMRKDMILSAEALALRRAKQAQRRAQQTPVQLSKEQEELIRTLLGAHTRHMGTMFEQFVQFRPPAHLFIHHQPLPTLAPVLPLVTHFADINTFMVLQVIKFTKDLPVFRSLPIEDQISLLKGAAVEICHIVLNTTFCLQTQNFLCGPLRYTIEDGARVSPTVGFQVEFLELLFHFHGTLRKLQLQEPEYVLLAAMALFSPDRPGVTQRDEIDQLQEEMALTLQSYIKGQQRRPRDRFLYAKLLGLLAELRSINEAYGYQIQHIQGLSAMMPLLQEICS
Chain of Estrogen-related receptor gamma (Homo sapiens) (P62508 whole entry, looked up, the tested form may be a part): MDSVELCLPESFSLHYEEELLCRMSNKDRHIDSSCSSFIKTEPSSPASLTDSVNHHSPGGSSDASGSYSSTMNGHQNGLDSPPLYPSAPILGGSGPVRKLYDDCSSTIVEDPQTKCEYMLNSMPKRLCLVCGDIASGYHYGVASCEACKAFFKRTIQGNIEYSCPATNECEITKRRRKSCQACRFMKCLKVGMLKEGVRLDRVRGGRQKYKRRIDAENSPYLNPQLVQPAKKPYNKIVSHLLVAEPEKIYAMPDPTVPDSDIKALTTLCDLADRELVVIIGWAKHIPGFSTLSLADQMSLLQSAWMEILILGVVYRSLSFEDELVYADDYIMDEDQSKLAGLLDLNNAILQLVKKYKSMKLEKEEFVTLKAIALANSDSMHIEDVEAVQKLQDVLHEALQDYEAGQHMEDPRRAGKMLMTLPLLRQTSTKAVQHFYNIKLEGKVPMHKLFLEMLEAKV
Chain of Paired box protein Pax-6 (Homo sapiens) (P26367 whole entry, looked up): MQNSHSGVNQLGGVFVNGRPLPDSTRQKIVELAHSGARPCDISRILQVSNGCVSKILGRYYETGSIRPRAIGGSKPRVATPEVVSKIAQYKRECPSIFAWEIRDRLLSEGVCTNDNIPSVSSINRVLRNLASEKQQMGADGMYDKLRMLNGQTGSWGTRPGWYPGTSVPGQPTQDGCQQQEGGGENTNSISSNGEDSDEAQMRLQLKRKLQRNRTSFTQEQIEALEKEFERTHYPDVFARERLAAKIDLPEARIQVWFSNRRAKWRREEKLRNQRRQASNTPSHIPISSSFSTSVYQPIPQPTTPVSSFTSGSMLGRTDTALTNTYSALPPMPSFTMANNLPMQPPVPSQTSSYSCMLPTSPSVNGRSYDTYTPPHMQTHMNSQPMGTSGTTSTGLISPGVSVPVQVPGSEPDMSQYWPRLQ
Chain of Signal transducer and activator of transcription 3 (Homo sapiens) (P40763 whole entry, looked up): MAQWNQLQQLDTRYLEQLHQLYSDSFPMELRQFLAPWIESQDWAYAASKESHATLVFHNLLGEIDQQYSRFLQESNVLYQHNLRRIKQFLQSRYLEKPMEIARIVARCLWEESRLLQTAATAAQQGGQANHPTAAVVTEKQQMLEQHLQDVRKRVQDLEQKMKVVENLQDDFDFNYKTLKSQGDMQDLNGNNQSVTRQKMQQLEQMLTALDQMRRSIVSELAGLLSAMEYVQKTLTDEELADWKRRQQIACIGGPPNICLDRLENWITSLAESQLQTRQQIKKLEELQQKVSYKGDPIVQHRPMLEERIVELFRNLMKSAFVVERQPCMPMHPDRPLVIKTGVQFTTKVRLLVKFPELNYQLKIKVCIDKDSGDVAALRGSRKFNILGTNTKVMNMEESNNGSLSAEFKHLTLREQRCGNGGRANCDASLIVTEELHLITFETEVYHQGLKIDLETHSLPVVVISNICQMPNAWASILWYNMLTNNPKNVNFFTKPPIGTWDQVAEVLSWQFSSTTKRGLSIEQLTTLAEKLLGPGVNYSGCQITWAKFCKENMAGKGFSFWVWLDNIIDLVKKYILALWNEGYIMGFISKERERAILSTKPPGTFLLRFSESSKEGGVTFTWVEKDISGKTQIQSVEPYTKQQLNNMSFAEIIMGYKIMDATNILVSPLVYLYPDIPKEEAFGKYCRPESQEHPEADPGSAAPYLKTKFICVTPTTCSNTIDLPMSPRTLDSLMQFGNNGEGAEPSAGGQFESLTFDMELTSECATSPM

CCCCCCCCCC(=O)OC
not listed: [12] | [13] | [14] | [15] | [16] | [17] | [18] | [19]
inactive: all other assays above

O=C(CS)OCCOC(=O)CS
active: [2] 37.8 µM | [3] 19.7 µM
not listed: [10] | [11] | [15] | [16] | [17] | [18] | [19]
inactive: all other assays above

CCCC(=O)c1ccccc1
not listed: [9]
inactive: all other assays above

C1CCCCC1
not listed: [13] | [14] | [16] | [17] | [19]
inactive: all other assays above

CCCCCCCCSCCO
active: [2] 25 µM
not listed: [11] | [13] | [14] | [17] | [18] | [19]
inactive: all other assays above

CCCCCCCCC=CCCCCCCCC1=NCCN1CCO
active: [2] 60.6 µM | [3] 0.261 µM | [8] 25.9 µM | [12] 0.666 µM
not listed: [14] | [16] | [17]
inactive: all other assays above

CCCCCCC(=O)c1ccccc1
active: [2] 43.2 µM
not listed: [12] | [13] | [14] | [18] | [19]
inactive: all other assays above

C=CC(C)C#N (configuration not stated)
not listed: [11] | [16] | [18] | [19]
inactive: all other assays above

C[C@H]1C[C@@H](O)CC(C)(C)C1
active: [2] 68.4 µM
not listed: [6] | [12] | [17] | [18]
inactive: all other assays above

CC(=O)C1(C)CC2=C(CCCC2(C)C)CC1C (configuration not stated)
active: [2] 25.6 µM | [3] 100 µM | [4] 74.4 µM | [6] 162 µM | [15] 73.3 µM | [16] 148 µM
not listed: [7] | [18] | [19]
inactive: all other assays above

COc1cccc(OC)c1O
active: [2] 27 µM
not listed: [7] | [11] | [12] | [14] | [17] | [18] | [19]
inactive: all other assays above

CCCCCCC(C)Nc1ccc(Nc2ccccc2)cc1 (configuration not stated)
active: [2] 1.78 µM | [13] 2.32 µM
not listed: [7] | [11] | [14] | [17] | [18] | [19]
inactive: all other assays above

CCCCCCOCCOCCO
not listed: [7] | [13] | [14] | [17] | [18] | [19]
inactive: all other assays above
